# Among all 87,000 compounds or so, about 360 (0.41%) were called active. This excerpt belongs to a sample that is enriched for actives. Values without a mark were called inactive. No stated cut-off is given here; in the data, active means cytotoxicity above about 50%; inactive means the rest.
# Experiment: cytotoxicity in HT1080 fibrosarcoma cells, cell-based, fluorescence readout (AID 620);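 further: cells exposed to compound overnight then 4 h with Alamar Blue; 0% = vehicle DMSO and 100% = killing control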
# Settings: HT1080 viability, at 10 µM, stronger effect = higher value
row,SMILES,cytotoxicity
1,CC(C)CNC(=O)C1CCN(c2ccc(S(=O)(=O)N3CCOCC3)cc2Cl)CC1,-20.4%
2,CC(C)C1N=C2c3ccccc3N=C(SCc3cc(=O)n4ccccc4n3)N2C1=O (stereo unspecified),2.9%
3,Fc1ccc(Br)cc1C1C=C(c2ccc(Br)s2)Nc2ncnn21 (stereo unspecified),62.6% (active)
4,COC(=O)NCC(c1cccnc1)N1CCOCC1 (stereo unspecified),2.8%
5,Cc1ccc(Cc2c(C)nc3nc(SCC(=O)NCc4ccco4)nn3c2C)cc1,69.7% (active)
6,COc1ccc(C2C(C#N)=C(C)NC3=C2C(=O)c2ccccc23)cc1 (stereo unspecified),3%
7,CCCCNC(=O)c1cc2c(=O)n3cccc(C)c3nc2n(Cc2ccncc2)c1=N,54.1% (active)
8,C/C(=N\NC(=O)c1ccccn1)C12CC3CC(CC(C3)C1)C2,-0.9%
9,CCN(CC)c1ccc(C(=S)N2CCN(c3ccccc3)CC2)cc1,-2.9%
10,CCc1cccc(CC)c1NC(=O)CSc1nnc(C(C)C)n1CC,0.9%
11,CCN1C(=O)/C(=C/N2CCc3ccccc32)SC1=S,5.1%
12,Cc1ccc(OCc2nn3c(-c4n[nH]c5c4CCC5)nnc3s2)cc1,3.7%
13,O=C1c2ccccc2OC2(C=Cc3ccccc3O2)N1Cc1ccccc1 (stereo unspecified),15.6%
14,CCOc1ccccc1NS(=O)(=O)c1cccs1,56.5% (active)
15,COCC(=O)Nc1c(C(=O)Nc2ccccc2OC)oc2ccccc12,-17.1%
16,NC(=O)Nc1ccc(Oc2c(F)c(F)c(F)c(F)c2F)cc1,6%
17,CCOC(=O)c1ccc(NC(=O)C(CC)(CC)C(=O)OCC)cc1,-4.9%
18,Cn1c(SCc2cc(=O)[nH]c3ccccc23)nnc1-c1ccc(Br)cc1,6%
19,OC1CCN(c2c3c(nc4cc(-c5ccc(F)cc5)nn24)CCC3)CC1,-17.8%
20,Cc1oc(-c2ccccc2F)nc1CN1CCC(C(=O)NCc2cccs2)CC1,-2.2%
21,Cc1noc(C)c1CSc1nnc(-c2ccccc2)n1Cc1ccco1,2.6%
22,COc1ccc(C(=O)C(CN2CCOCC2)c2ccccc2)cc1F (stereo unspecified),25.3%

row,SMILES,cytotoxicity
1,CNC(=O)[C@@]1(Cc2ccccc2)C=C[C@@H](C)N1C(=O)OC,-24.6%
2,COC(=O)Cn1nc(-c2ccccc2)c2ccccc2c1=O,5.9%
3,COc1cccc(Oc2cn[nH]c2-c2ccc(OC)cc2O)c1,19.1%
4,CC(=O)c1c(C)[nH]c(C(=O)N2CCN(c3ccc(F)cc3)CC2)c1C,-1.4%
5,CCSc1nnc(NC(=O)c2csc(C)c2)s1,25.7%
6,CO/N=C\C(=N\Nc1ccc(OC)cc1)C(=O)c1ccccc1,-0.7%
7,COc1cccc(Oc2cn[nH]c2-c2ccc(O)cc2O)c1,55.2% (active)
8,N#CC1=C(N)Oc2c(ccc3cccnc23)C1c1cccnc1 (stereo unspecified),39.8%
9,COc1ccc(C(=O)Nc2nnc(C(F)(F)F)s2)cc1,66.8% (active)
10,CC1(C)CC2CC(C)(CN2C(=O)Cc2ccccc2)C1 (stereo unspecified),-25%
11,Nc1nc(SCc2ccc(Cl)cc2)ns1,-0.5%
12,CCn1c(CC(=O)Nc2ccccc2)nnc1SCC(=O)Nc1ccccc1C(=O)OC,0.7%
13,CC(NS(=O)(=O)c1ccc(OCC(=O)N2CCOCC2)cc1)c1ccccc1 (stereo unspecified),0.3%
14,COc1cc(C2C(C#N)=C(N)Oc3cc(N(C)C)ccc32)cc2c1OCO2 (stereo unspecified),63.3% (active)
15,CCCCc1ccc(-c2nc(N)n[nH]2)cc1,5.5%
16,Cc1ccc(S(=O)(=O)N(C)c2ccc(OCC(=O)OCc3c(C)noc3C)cc2)cc1,11.5%
17,CCCSc1nnc(Sc2nnnn2-c2ccccc2)s1,60% (active)
18,CCOC(=O)c1[nH]c(C)c(C(=O)c2ccc(C)cc2)c1C,59.5% (active)
19,Cc1cc(C(=O)CSc2nnc(-c3cccs3)n2Cc2ccccc2)c(C)n1C,4.7%
20,O=C(O)C1CC=C(Cl)CC1C(=O)NCC1OCCc2ccccc21 (stereo unspecified),22.3%
21,CC(C)N=C(NC#N)SCc1ccccc1,0.9%
22,CCOC(=O)N1CCC(NC(=O)c2ccc3c(c2)sc2nc(-c4cccc(OC)c4)cn23)CC1,11.5%

row,SMILES,cytotoxicity
1,CCOC(=O)c1nc(N)c(=O)n(-c2ccc(C)cc2)n1,5.9%
2,COc1ccccc1C(=O)N1CCN(c2cccc(C(F)(F)F)c2)CC1,58.7% (active)
3,COc1ccc(NC(=O)c2cc(CN3C(=O)c4ccccc4C3=O)ccc2OC)cn1,-0.1%
4,CCOc1cc(C(=O)N2CCc3cc(OC)c(OC)cc3C2)ccc1OC(F)F,59.3% (active)
5,COc1ccc(OC)c(S(=O)(=O)Nc2cc(OC)c(Cl)cc2OC)c1,9.8%
6,CC(=O)OC(C(=O)NC1CCCCC1)c1ccc(C#N)cc1 (stereo unspecified),-3.2%
7,COc1ccccc1N(C(=O)c1snc(C(N)=O)c1N)C(C(=O)NC1CCCC1)c1ccco1 (stereo unspecified),-5.3%
8,CC(C)Cc1cc(C(=O)Nc2cc(Cl)ccc2Cl)no1,1.8%
9,CN(C)S(=O)(=O)c1ccc(S(=O)(=O)N(CC(=O)Nc2ccccc2)Cc2ccco2)cc1,4.9%
10,Cc1nnc2sc(-c3cc4ccccc4o3)nn12,0.8%
11,CCCCS(=O)(=O)/C=C/[C@H]1[C@H](S(=O)(=O)CCCC)[C@H]2C=C[C@@H]1C2,0.3%
12,OC(c1cccnc1)c1cccs1 (stereo unspecified),-4.7%
13,COc1ccc(C2C3=C(Nc4ncnn42)c2ccccc2CC3)cc1OC (stereo unspecified),-2.9%
14,O=C1OC(Nc2nccs2)c2ccccc21 (stereo unspecified),19.8%
15,Cc1cc(C)c2nc(SCC(=O)N3CC(=O)Nc4ccccc43)c(C#N)cc2c1,70.8% (active)
16,Cc1cc2c(N)cccc2nn1,-9.9%
17,Cc1ccc(Cn2c(-n3nc(C)cc3C)nc3c2c(=O)[nH]c(=O)n3C)cc1,-7.9%
18,COc1ccc(OC)c(Nc2cc(-c3ccccc3)nc(N)n2)c1,56.1% (active)
19,O=C(CSc1nc2c(c(=O)n1-c1ccc(Cl)cc1)SCC2)N1CCCC1,-1.5%
20,Cc1cc(C(=O)CSc2nnnn2C)c(C)n1-c1ccc2c(c1)OCCO2,13.4%
21,Cn1c(=O)c2c(-c3ccccc3)n(-c3ccccc3O)cc2n(C)c1=O,35.8%
22,O=C(NCC(c1cccnc1)N1CCN(c2ccccc2F)CC1)c1ccccc1 (stereo unspecified),-1.1%

row,SMILES,cytotoxicity
1,CCOC(=O)c1ccc(NC(=O)CC2C(=O)N(c3ccc(F)cc3)C(=O)N2CCC(C)C)cc1 (stereo unspecified),4.5%
2,Nc1nc(NCc2ccccc2)nc(-c2ccccc2)n1,12.3%
3,COc1ccc(C)cc1NC(=O)CNC(=O)Cn1ccc2ccccc2c1=O,7.1%
4,COc1ccccc1OCCn1cc(C#N)c2ccccc21,-3.5%
5,Cn1nc(-c2ccc(Cl)cc2)nc2c(=O)n(C)c(=O)nc1-2,51% (active)
6,COc1cccc(CNC(=O)c2cc3ccccn3n2)c1,0%
7,CCOc1cc(C2CC(=O)Nc3cc(C)c(C)cc32)ccc1O (stereo unspecified),-0.2%
8,COc1ccc(C(C)=O)cc1COC(=O)c1c(C)noc1C,14%
9,CCOC(=O)c1cccc(NC(=O)CSc2nnc(-c3cccnc3)n2CC)c1,12.7%
10,O=C(C1CCCN1S(=O)(=O)c1ccc(Cl)c(Cl)c1)N1CCCCC1 (stereo unspecified),-5%
11,CCOC(=O)c1[nH]c(C)c(C(=O)c2cc(F)ccc2F)c1C,57.2% (active)
12,COC(=O)c1[nH]c2c(c1C)C(=O)CC(c1cc(OC)ccc1OC)C2 (stereo unspecified),-2.1%
13,CNC(=O)CN1C(=O)CSc2ncccc21,-11.8%
14,O=C(Nc1ccc(NC(=O)C2CCCCC2)nc1)c1ccco1,-0.2%
15,CCCC12CN3CC(C)(CN(C1)C3c1ccc3c(c1)OCO3)C2=O (stereo unspecified),-1.1%
16,Cc1ccc2cc3c(N)c(C(=O)N4CCOCC4)sc3nc2c1,3.2%
17,N=c1n(CCOc2ccccc2)c2ccccc2n1CCN1CCOCC1,6.2%
18,COc1ccccc1-c1nnc2sc(-c3ccc(N(C)C)cc3)nn12,33.1%
19,CCOCc1nnc(NC(=O)c2ccc(OC)cc2)s1,7.7%
20,CS(=O)(=O)N1CCCC(C(=O)NCCCN2CCc3ccccc3C2)C1 (stereo unspecified),-1.1%
